Source: PubChem BioAssay (NCATS)
Values joined by “and” are separate entries in the source; they are usually repeats but may differ in a detail not shown here. Identical values can stand only once. Inconclusive results are not listed. Active and inactive are the calls of the source. Calls come from the whole dose curve; as a rule, active = well fitted inhibition curve with a large enough effect; inconclusive = small, poorly fitted or top-dose-only effect; inactive = flat fitted curve, though single readings scatter.

How the values were obtained:
FAB9 = assay: qHTS profiling for inhibitors of Plasmodium falciparum proliferation (AID 504749); note: potency is the fitted concentration of half-maximal effect; conditions: P. falciparum in erythrocytes, SYBR Green DNA, 72 h; series mostly up to 28.7 µM
Summary of the method: (§1)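 Each compound contacts P. falciparum-infected red blood cells for 72 h at 37 C; lysis buffer (Tris, EDTA, saponin, Triton X, SYBR Green I) is added and fluorescence measured next morning; values normalized to controls.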

HB3 = assay: as above; conditions: P. falciparum in erythrocytes, SYBR Green DNA, 72 h; series mostly up to 28.7 µM
Summary of the method: as §1

ICS = assay: as above; conditions: P. falciparum in erythrocytes, SYBR Green DNA, 72 h; series mostly up to 28.7 µM
Summary of the method: as §1

JCK = assay: as above; conditions: P. falciparum in erythrocytes, SYBR Green DNA, 72 h; series mostly up to 28.7 µM
Summary of the method: as §1

SC27B = assay: as above; conditions: P. falciparum in erythrocytes, SYBR Green DNA, 72 h; series mostly up to 28.7 µM
Summary of the method: as §1

TAB113 = assay: as above; conditions: P. falciparum in erythrocytes, SYBR Green DNA, 72 h; series mostly up to 28.7 µM
Summary of the method: as §1

W2 = assay: as above; conditions: P. falciparum in erythrocytes, SYBR Green DNA, 72 h; series mostly up to 28.7 µM
Summary of the method: as §1

CRL-7250 = normal cell line; assay: Cytotoxic Profiling of Annotated Libraries Using Quantitative High-Throughput Screening (AID 1296008); conditions: Five cell lines viability, CellTiter-Glo ATP luminescence, 48-72 h; max response: stronger effect = lower value; for max response: % is set by controls: 0 for no effect and ±100 for the full control effect
Summary of the method: (§2)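 Cells exposed to compounds for 48 or 72 hr at 37 degrees Celsius. Viability read as ATP-coupled luminescence with CellTiter-Glo after 10 min at room temperature.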

HEK293 = assay: as above; conditions: Five cell lines viability, CellTiter-Glo ATP luminescence, 48-72 h; max response: stronger effect = lower value
Summary of the method: as §2

HaCat = assay: as above; conditions: Five cell lines viability, CellTiter-Glo ATP luminescence, 48-72 h; max response: stronger effect = lower value
Summary of the method: as §2

GB4 = assay: qHTS profiling for inhibitors of Plasmodium falciparum proliferation (AID 504749); note: potency is the fitted concentration of half-maximal effect; conditions: P. falciparum in erythrocytes, SYBR Green DNA, 72 h; series mostly up to 28.7 µM
Summary of the method: as §1

N140 = assay: as above; conditions: P. falciparum in erythrocytes, SYBR Green DNA, 72 h; series mostly up to 28.7 µM
Summary of the method: as §1

P93_24 = assay: as above; conditions: P. falciparum in erythrocytes, SYBR Green DNA, 72 h; series mostly up to 28.7 µM
Summary of the method: as §1

P94_40 = assay: as above; conditions: P. falciparum in erythrocytes, SYBR Green DNA, 72 h; series mostly up to 28.7 µM
Summary of the method: as §1

PAD = assay: as above; conditions: P. falciparum in erythrocytes, SYBR Green DNA, 72 h; series mostly up to 28.7 µM
Summary of the method: as §1

PC15 = assay: as above; conditions: P. falciparum in erythrocytes, SYBR Green DNA, 72 h; series mostly up to 28.7 µM
Summary of the method: as §1

PC49 = assay: as above; conditions: P. falciparum in erythrocytes, SYBR Green DNA, 72 h; series mostly up to 28.7 µM
Summary of the method: as §1

TAB109 = assay: as above; conditions: P. falciparum in erythrocytes, SYBR Green DNA, 72 h; series mostly up to 28.7 µM
Summary of the method: as §1

TAB165 = assay: as above; conditions: P. falciparum in erythrocytes, SYBR Green DNA, 72 h; series mostly up to 28.7 µM
Summary of the method: as §1

PC26 = assay: as above; conditions: P. falciparum in erythrocytes, SYBR Green DNA, 72 h; series mostly up to 28.7 µM
Summary of the method: as §1
Note: nearly all actives have a fitted effect of over 60% in size.

CN1CCC[C@@H]1Cc1c[nH]c2ccc(CCS(=O)(=O)c3ccccc3)cc12
active: Potency (ICS) 7.08 µM | Potency (W2) 4.78 µM
inactive: Potency (FAB9) | Potency (HB3) | Potency (JCK) | Potency (SC27B) | Potency (TAB113) | outcome (CRL-7250) | max response (HEK293) -1.58% | outcome (HEK293) | outcome (HaCat)

CC1(C)Oc2ccc(C#N)cc2[C@@H](N2CCCC2=O)[C@@H]1O
inactive: outcome (CRL-7250) | max response (HEK293) -3.16%

COC(=O)[C@H]1[C@H]2C[C@@H]3c4[nH]c5cc(OC)ccc5c4CCN3C[C@H]2C[C@@H](OC(=O)COc2ccc(OC)cc2)[C@@H]1OC
inactive: max response (CRL-7250) -0.18% | outcome (HEK293) | outcome (HaCat)

C[C@@H]1CCN(C(=O)[C@H](CCCN=C(N)N)NS(=O)(=O)c2cccc3c2NC[C@H](C)C3)[C@@H](C(=O)O)C1
inactive: max response (CRL-7250) 0.468% | outcome (HEK293) | max response (HaCat) 0.409%

CNC(=O)Oc1ccc2c(c1)[C@]1(C)CCN(C)[C@@H]1N2C
active: Potency (FAB9) 2 µM | Potency (GB4) 4.78 µM | Potency (HB3) 2 µM | Potency (JCK) 2.82 µM | Potency (N140) 1.78 µM | Potency (P93_24) 1.58 µM | Potency (P94_40) 1.58 µM | Potency (PAD) 1.41 µM | Potency (PC15) 1.78 µM | Potency (PC49) 2 µM | Potency (TAB109) 2.24 µM | Potency (TAB165) 1.58 µM | Potency (W2) 1.51 µM
inactive: outcome (CRL-7250) | outcome (HEK293) | max response (HaCat) -0.257% | outcome (HaCat)

C[C@H]1O[C@H](O[C@H]2[C@H](O)[C@@H](O)[C@@H](O[C@H]3[C@H](O)[C@@H](O)[C@H](O)O[C@@H]3CO)O[C@@H]2CO)[C@H](O)[C@@H](O)[C@@H]1N[C@H]1C=C(CO)[C@@H](O)[C@H](O)[C@H]1O
inactive: outcome (CRL-7250) | outcome (HEK293) | outcome (HaCat)

Cn1c(=O)c2c(ncn2CC2OCCO2)n(C)c1=O
inactive: Potency (FAB9) | Potency (GB4) | Potency (HB3) | Potency (ICS) | Potency (JCK) | Potency (N140) | Potency (P93_24) | Potency (P94_40) | Potency (PAD) | Potency (PC15) | Potency (PC26) | Potency (PC49) | Potency (SC27B) | Potency (TAB109) | Potency (TAB113) | Potency (TAB165) | Potency (W2) | max response (CRL-7250) -4.54% and 1.94% | outcome (HEK293) | max response (HaCat) -3.76% | outcome (HaCat)

NC(=O)c1ncn([C@@H]2O[C@H](CO)[C@@H](O)[C@H]2O)c1N
inactive: max response (CRL-7250) -9.1% | max response (HEK293) -5.61% | max response (HaCat) -15%

O=S(=O)(O)NC1CCCCC1
inactive: Potency (FAB9) | Potency (GB4) | Potency (HB3) | Potency (ICS) | Potency (JCK) | Potency (N140) | Potency (P93_24) | Potency (P94_40) | Potency (PAD) | Potency (PC15) | Potency (PC26) | Potency (PC49) | Potency (SC27B) | Potency (TAB109) | Potency (TAB113) | Potency (TAB165) | max response (CRL-7250) -7.57% | outcome (HEK293) | outcome (HaCat)

Cn1cc[nH]c1=S
inactive: max response (CRL-7250) 4.5% | outcome (HEK293) | outcome (HaCat)

O=C(O)[C@H](O)c1ccccc1
inactive: max response (CRL-7250) -7.55% | outcome (HEK293) | outcome (HaCat)

Cc1cc2nc3c(=O)[nH]c(=O)nc-3n(C[C@H](O)[C@H](O)[C@H](O)CO)c2cc1C
inactive: outcome (CRL-7250) | max response (HEK293) -5.47% | max response (HaCat) -19.1%

OCC(CO)N[C@H]1C[C@](O)(CO)[C@@H](O)[C@H](O)[C@H]1O
inactive: max response (CRL-7250) -4.94% | outcome (HEK293) | outcome (HaCat)

C[C@]12CC[C@@H]3c4ccc(O)cc4CC[C@H]3[C@@H]1CCC2=O
inactive: outcome (CRL-7250) | outcome (HEK293) | max response (HaCat) 3.4%

CN(N=O)C(=O)N[C@@H]1[C@@H](O)[C@H](O)[C@@H](CO)O[C@@H]1O
inactive: outcome (CRL-7250) | outcome (HEK293) | outcome (HaCat)

CC1=C(CC(=O)O)c2cc(F)ccc2/C1=C\c1ccc(S(C)(=O)=O)cc1
inactive: max response (CRL-7250) -16.5% | max response (HEK293) -17.6% | max response (HaCat) -12.4%

C/C(=C(\CCOP(=O)(O)O)SC(=O)c1ccccc1)N(C=O)Cc1cnc(C)nc1N
inactive: max response (CRL-7250) -3.12% | outcome (HEK293) | outcome (HaCat)

c1ccc(CN(CC2=NCCN2)c2ccccc2)cc1
active: Potency (PC49) 3.16 µM | Potency (W2) 7.57 µM
inactive: Potency (FAB9) | Potency (HB3) | max response (CRL-7250) 3.95% and 1.52% | max response (HEK293) 0.31% and -21.2% | max response (HaCat) 4.83% | outcome (HaCat)

CC1(C)S[C@@H]2[C@H](NC(=O)Cc3ccccc3)C(=O)N2[C@H]1C(=O)O (tested in a mixture with another compound)
inactive: outcome (CRL-7250) | outcome (HEK293) | max response (HaCat) -1.15%

CC1CC(OC(=O)C(O)c2ccccc2)CC(C)(C)N1C (stereo not given)
inactive: max response (CRL-7250) -13.8% | outcome (HEK293) | max response (HaCat) 1.05%

Nc1cc(=O)[nH]c(N)n1
inactive: outcome (CRL-7250) | max response (HEK293) 4.25% | outcome (HaCat)

NC(N)=NCCC[C@H](N)C(=O)O
inactive: outcome (CRL-7250) | max response (HEK293) -4.96% | outcome (HaCat)

CO/N=C(\C(=O)N[C@@H]1C(=O)N2C(C(=O)O)=C(CSc3nc(=O)c(O)nn3C)CS[C@H]12)c1csc(N)n1
inactive: max response (CRL-7250) 1.86% | outcome (HEK293) | max response (HaCat) -21.1%

O=C(O)Cc1sc(-c2ccccc2)nc1-c1ccc(Cl)cc1
inactive: max response (CRL-7250) 3.43% | outcome (HEK293) | outcome (HaCat)

N[C@H]1C(O)O[C@H](CO)[C@@H](O)[C@@H]1O (stereo not given in full)
inactive: max response (CRL-7250) -7.05% | outcome (HEK293) | outcome (HaCat)

CC(C)C(=O)c1c(C(C)C)nn2ccccc12
inactive: max response (CRL-7250) -8.07% | max response (HEK293) -1.74% | max response (HaCat) 2.88%

COc1ccc2cc1Oc1cc3c(cc1OC)CC[N+](C)(C)[C@H]3Cc1ccc(cc1)Oc1c(OC)c(OC)cc3c1[C@@H](C2)[N+](C)(C)CC3
inactive: outcome (CRL-7250) | outcome (HEK293) | max response (HaCat) 0.882%

CC1=C(C/C=C(\C)CCC[C@H](C)CCC[C@H](C)CCCC(C)C)C(=O)c2ccccc2C1=O
inactive: max response (CRL-7250) 1.2% | outcome (HEK293) | outcome (HaCat)

Cc1cccc(Nc2cc(Cl)nc(SCC(=O)O)n2)c1C
inactive: Potency (FAB9) | Potency (GB4) | Potency (HB3) | Potency (ICS) | Potency (JCK) | Potency (N140) | Potency (P93_24) | Potency (P94_40) | Potency (PAD) | Potency (PC15) | Potency (PC26) | Potency (PC49) | Potency (SC27B) | Potency (TAB109) | Potency (TAB113) | Potency (TAB165) | Potency (W2) | max response (CRL-7250) 0.443% and 0.95% | max response (HEK293) 1.85% and -1.17% | max response (HaCat) 1.74% | outcome (HaCat)
